Among the test systems are SR leukemia; RPMI-8226 leukemia; OVCAR-8 ovarian; OVCAR-5 ovarian; OVCAR-4 ovarian; SK-OV-3 ovarian; IGROV1 ovarian; OVCAR-3 ovarian; HS 578T breast; NCI/ADR-RES ovarian.
Experiment in all cases: NCI-60 one-dose screen, 48 h (100 = growth as untreated, 0 = no growth, -100 = all killed)
Holding throughout (conditions): 10 µM unless noted

Several values for one entry are separate records, joined by “and”; a condition that tells them apart may be missing. Equal values may be shown once. This is part of a sample that, as a whole, favours compounds with a hit. Of some 83,000 tested, about 20% had one in any assay.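 Testing used 96-well plates and a 48-hour single-concentration exposure. Example: -40 means 40% of the starting cells died.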 Activity calls are given as the source filed them. Rule for the calls: active = growth percent below 10; inactive = the rest.

As to `C#C[C@]1(O)CC[C@H]2[C@@H]3CC=C4c5sc(Nc6ncccc6C)nc5CC[C@]4(C)[C@H]3CC[C@@]21C`, the growth was -3.26% (active) in the assay with SR leukemia; -36.2% (active) with RPMI-8226 leukemia; 31.1% (inactive) in the assay with OVCAR-8 ovarian; 26% (inactive) in the assay with OVCAR-5 ovarian; 34.9% (inactive) with OVCAR-4 ovarian; -37.2% (active) in the assay on SK-OV-3 ovarian. Besides, the growth in the assay on IGROV1 ovarian was 40% (inactive); in the assay with OVCAR-3 ovarian, 32.1% (inactive); in the assay on HS 578T breast it was -16.1% (active); in the assay with NCI/ADR-RES ovarian it was 28.1% (inactive).
For `COc1cc2oc(-c3cccc(NC(=O)[C@@H](N)C(C)C)c3)cc(=O)c2c(OC)c1OC`, the growth is 76.9% (inactive) in the assay with SR leukemia; 88.2% (inactive) in the assay on RPMI-8226 leukemia; 99% (inactive) with OVCAR-8 ovarian; 103% (inactive) in the assay on OVCAR-5 ovarian; 107% (inactive) in the assay with OVCAR-4 ovarian; 104% (inactive) in the assay on SK-OV-3 ovarian. In addition, the growth in the assay with IGROV1 ovarian was 103% (inactive); in the assay on OVCAR-3 ovarian, 108% (inactive); with HS 578T breast, 112% (inactive); in the assay on NCI/ADR-RES ovarian it was 107% (inactive).
Turning to `COc1cc(-c2nc(-c3ccccc3)[nH]c2-c2ccnc(NCCCNS(=O)(=O)c3ccc(C(F)(F)F)cc3)n2)ccc1Cl`, the growth in the assay on SR leukemia is 9.32% (active) and 35.8% (inactive); with RPMI-8226 leukemia, 12.5% (inactive) and 31.6% (inactive); in the assay on OVCAR-8 ovarian, 53.2% (inactive) and 40.2% (inactive); in the assay on OVCAR-5 ovarian, 103% (inactive) and 84.4% (inactive); in the assay with OVCAR-4 ovarian it was 41.6% (inactive) and 39.1% (inactive); in the assay on SK-OV-3 ovarian it was 99.5% (inactive) and 55.1% (inactive). The growth in the assay on IGROV1 ovarian is 59.6% (inactive) and 51.8% (inactive); with OVCAR-3 ovarian, 33.6% (inactive) and 39.6% (inactive); with HS 578T breast, 58.8% (inactive) and 71.9% (inactive); with NCI/ADR-RES ovarian, 13.8% (inactive) and 32.4% (inactive).
In the case of `CC1=C(C)C(=O)C(Nc2cccc(C(=O)OC(C)(C)C)c2)=CC1=O`, the growth is 81.8% (inactive) with SR leukemia; 75.8% (inactive) with RPMI-8226 leukemia; 82.2% (inactive) in the assay on OVCAR-8 ovarian; 98.3% (inactive) with OVCAR-5 ovarian; 34.9% (inactive) in the assay on OVCAR-4 ovarian; 90.5% (inactive) in the assay on SK-OV-3 ovarian. Further, the growth in the assay on IGROV1 ovarian was 72.9% (inactive); in the assay with OVCAR-3 ovarian it was 6.18% (active); in the assay with HS 578T breast, 79.4% (inactive); with NCI/ADR-RES ovarian it was 76% (inactive).
With `NC(=O)c1c(NC(=O)c2ccc(C(F)(F)F)cc2)sc2c1CCC(=O)C2`, the growth was 1.33% (active) in the assay on SR leukemia; -30.3% (active) in the assay with RPMI-8226 leukemia; 9.01% (active) with OVCAR-8 ovarian; 9.87% (active) in the assay with OVCAR-5 ovarian; -66.9% (active) in the assay with OVCAR-4 ovarian; 37.5% (inactive) with SK-OV-3 ovarian. Also, the growth in the assay with IGROV1 ovarian was 16.2% (inactive); in the assay on OVCAR-3 ovarian, -17.2% (active); with HS 578T breast it was 19.4% (inactive); in the assay on NCI/ADR-RES ovarian it was 0.891% (active).
Take `CC1(C)CC[C@]2(C(=O)NCCCCCCN(CCCN)CCCN)CC[C@]3(C)C(=CC[C@@H]4[C@@]5(C)CC[C@H](O)C(C)(C)[C@@H]5CC[C@]43C)[C@@H]2C1`: the growth with SR leukemia was 87.2% (inactive); with RPMI-8226 leukemia, 100% (inactive); in the assay on OVCAR-8 ovarian it was 99% (inactive); with OVCAR-5 ovarian, 96.8% (inactive); in the assay with OVCAR-4 ovarian, 109% (inactive); in the assay with SK-OV-3 ovarian it was 114% (inactive). The growth in the assay with IGROV1 ovarian is 101% (inactive); with OVCAR-3 ovarian, 106% (inactive); with HS 578T breast, 110% (inactive); in the assay with NCI/ADR-RES ovarian, 98.8% (inactive).
`CC(=O)OCCCCN1C=C/C(=C\C(=O)n2ccc3ccccc32)c2ccccc21`: the growth in the assay on SR leukemia is 88.7% (inactive); in the assay with RPMI-8226 leukemia it was 98.3% (inactive); with OVCAR-8 ovarian, 102% (inactive); in the assay with OVCAR-5 ovarian it was 102% (inactive); with OVCAR-4 ovarian, 85.5% (inactive); with SK-OV-3 ovarian, 97.6% (inactive). Besides, the growth in the assay with IGROV1 ovarian is 83.3% (inactive); in the assay on OVCAR-3 ovarian it was 100% (inactive); with HS 578T breast, 102% (inactive); in the assay with NCI/ADR-RES ovarian it was 109% (inactive).
On to `CC1=C(SCC(=O)OCCCCCC(C)C)C(=O)c2ccccc2C1=O`, for which the growth with SR leukemia is 83.7% (inactive); with RPMI-8226 leukemia, 61% (inactive); in the assay on OVCAR-8 ovarian, 92.1% (inactive); in the assay with OVCAR-5 ovarian it was 113% (inactive); with OVCAR-4 ovarian it was 70.1% (inactive); in the assay with SK-OV-3 ovarian it was 104% (inactive). Besides, the growth in the assay on IGROV1 ovarian is 79.8% (inactive); in the assay on OVCAR-3 ovarian it was 74% (inactive); with HS 578T breast, 91.8% (inactive); in the assay with NCI/ADR-RES ovarian, 100% (inactive).
Take `C=C(C)[C@@H]1CC[C@]2(C(=O)NC3CCCCC3)CC[C@]3(C)[C@H](CC[C@@H]4[C@@]5(C)CC[C@H](N)C(C)(C)[C@@H]5CC[C@]43C)[C@@H]12`: the growth is 1.36% (active) with SR leukemia; 39% (inactive) in the assay on RPMI-8226 leukemia; 101% (inactive) in the assay on OVCAR-8 ovarian; 115% (inactive) with OVCAR-5 ovarian; 96.4% (inactive) in the assay with OVCAR-4 ovarian; 117% (inactive) with SK-OV-3 ovarian. The growth in the assay with IGROV1 ovarian is 113% (inactive); in the assay with OVCAR-3 ovarian, 101% (inactive); in the assay on HS 578T breast, 95.8% (inactive); in the assay with NCI/ADR-RES ovarian it was 97.5% (inactive).
As to `Cn1cc(-c2cc3ncnc(Nc4ccc(CC(=O)Nc5nc(C(C)(C)C)cs5)cc4)c3s2)cn1`, the growth is 36.2% (inactive) in the assay with SR leukemia; 38.8% (inactive) with RPMI-8226 leukemia; 38.1% (inactive) in the assay on OVCAR-8 ovarian; 84.3% (inactive) in the assay with OVCAR-5 ovarian; 28.2% (inactive) with OVCAR-4 ovarian; 26.2% (inactive) in the assay with SK-OV-3 ovarian. The growth was 12% (inactive) in the assay with IGROV1 ovarian, 62.3% (inactive) in the assay on OVCAR-3 ovarian, 47.3% (inactive) in the assay with HS 578T breast and 101% (inactive) in the assay with NCI/ADR-RES ovarian.
As for `O=C(Nc1cccc(Cl)c1)Nc1nc2cc([N+](=O)[O-])ccc2o1`, the growth in the assay with SR leukemia is 57.8% (inactive); in the assay with RPMI-8226 leukemia, 35.8% (inactive); with OVCAR-8 ovarian, 33.9% (inactive); with OVCAR-5 ovarian it was 75.5% (inactive); with OVCAR-4 ovarian, 3.58% (active); in the assay with SK-OV-3 ovarian it was 74.3% (inactive). For the same molecule, the growth was 44.9% (inactive) in the assay on IGROV1 ovarian, -0.896% (active) in the assay with OVCAR-3 ovarian, 71.4% (inactive) in the assay on HS 578T breast and 22.6% (inactive) in the assay on NCI/ADR-RES ovarian.
`CCOC(=O)c1c(NC(=O)c2ccc(C(F)(F)F)cc2)sc2c3c(ccc12)OCN(C)C3`: the growth is -29.8% (active) in the assay with SR leukemia; -36.9% (active) in the assay with RPMI-8226 leukemia; -48% (active) in the assay with OVCAR-8 ovarian; 54.2% (inactive) in the assay with OVCAR-5 ovarian; 82.4% (inactive) in the assay with OVCAR-4 ovarian; 93.5% (inactive) in the assay with SK-OV-3 ovarian. Moreover, the growth with IGROV1 ovarian was 41.9% (inactive); in the assay on OVCAR-3 ovarian it was 2.17% (active); in the assay on HS 578T breast, 78.7% (inactive); in the assay on NCI/ADR-RES ovarian, 51.9% (inactive).
As to `Cc1ccc2c(n1)C(=O)C(Cl)=C(Nc1ccc(C)c(C)c1)C2=O`, the growth in the assay with SR leukemia is 28.1% (inactive); with RPMI-8226 leukemia, 11.1% (inactive); in the assay on OVCAR-8 ovarian, 67.2% (inactive); in the assay on OVCAR-5 ovarian it was 91.6% (inactive); in the assay on OVCAR-4 ovarian, -29% (active); with SK-OV-3 ovarian, 99.1% (inactive). The growth with IGROV1 ovarian was -45.5% (active); in the assay with OVCAR-3 ovarian, -21.4% (active); with HS 578T breast it was 32.8% (inactive); in the assay with NCI/ADR-RES ovarian, 63.1% (inactive).

The values above are taken from PubChem BioAssay (NCI).
